Here are results for 16 molecules from ChEMBL document CHEMBL3433997, “St. Jude Leishmania screening dataset” (2016).

What all share (assay type): functional
In test [1] the target is Solute carrier family 2, facilitated glucose transporter member 1 (Homo sapiens) (UniProt P11166). Kind of test: ST_JUDE_LEISH: Cytotoxicity at 2uM final concentration against transgenic Leishmania Mexicana promastigotes LmGLUT1 that are glucose transport deficient and complemented with the human glucose transporter GLUT1. Activity is measured by DNA content using SYBR green in vitro.

Test [2] has as its target Hexose transporter 1 (Plasmodium falciparum) (UniProt O97467). As to the kind of experiment: ST_JUDE_LEISH: Cytotoxicity at 2uM final concentration against transgenic Leishmania Mexicana promastigotes LmPfHT that are glucose transport deficient and complemented with the Plasmodium falciparum hexose transporter. Activity is measured by DNA content using SYBR green in vitro.

In test [3] the target is Glucose transporter (Leishmania mexicana) (UniProt O61059). As to the kind of experiment: ST_JUDE_LEISH: Cytotoxicity at 2uM final concentration against transgenic Leishmania Mexicana promastigotes LmGT2 that are glucose transport deficient and complemented with the L. Mexicana glucose transporter 2. Activity is measured by DNA content using SYBR green in vitro.

Solute carrier family 2, facilitated glucose transporter member 1 (Homo sapiens), sequence (P11166 whole entry): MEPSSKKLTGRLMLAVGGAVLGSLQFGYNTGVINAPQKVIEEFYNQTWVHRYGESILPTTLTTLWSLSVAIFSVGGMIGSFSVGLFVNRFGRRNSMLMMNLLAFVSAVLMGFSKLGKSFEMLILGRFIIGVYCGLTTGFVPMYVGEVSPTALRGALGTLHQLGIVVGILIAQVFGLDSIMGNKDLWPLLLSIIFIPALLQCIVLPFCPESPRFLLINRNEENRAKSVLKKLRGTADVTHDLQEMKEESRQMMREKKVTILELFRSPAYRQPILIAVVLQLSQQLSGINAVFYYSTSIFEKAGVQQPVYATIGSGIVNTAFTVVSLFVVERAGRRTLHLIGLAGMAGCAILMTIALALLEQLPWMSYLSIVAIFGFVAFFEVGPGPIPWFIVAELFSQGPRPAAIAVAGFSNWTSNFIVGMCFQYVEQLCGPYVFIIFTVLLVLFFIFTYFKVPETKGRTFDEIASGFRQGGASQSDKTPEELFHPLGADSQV

With `Cc1ccc(NC(=O)c2cc(Br)cc(N3CCCN(C)CC3)c2)cc1F`, the inhibition in test [1] is -0.54%; in test [2], 0.36%; in test [3] it was -1.29%.
For `CCc1ccc(NC(=O)c2ccc(CN3CCCN(Cc4cccc(Cl)c4)CC3)cc2)cc1` the same measures were 1.47%, 2.69% and 2.29%.
Regarding `CC(Cc1ccc(COc2ccc(CC(CO)NCCc3cccc(Cl)c3)cc2)cc1)NCCc1cccc(Cl)c1` (stereo not drawn), the values for the inhibition in test [1], in test [2] and in test [3] were 51.7%, 38.4% and 69.3%, respectively.
Turning to `Cn1nc(-c2ccc(NC(=O)Nc3cc(C(F)(F)F)ccc3F)c(F)c2)c2cnc(NCCCn3ccnc3)nc21`, the inhibition in test [1] was -0.19%; in test [2] it was -1.5%; in test [3] it was 0.5%.
Consider `CC(=O)NCCCCC1NC2(C(=O)N(Cc3ccc(C(C)(C)C)cc3)c3ccccc32)C2C(=O)N(C3CCCCC3)C(=O)C12` (stereo not drawn), for which the inhibition in test [1] is -1.24%; in test [2], -3.01%; in test [3] it was -0.43%.
For `c1ccc(CN2CCC(NCc3ccc(-c4cccc(CNC5CCCC5)c4)cc3)CC2)cc1` the same measures were 15.8%, 8.03% and 0.89%.
For `Cc1nc(-c2cccc(Nc3ccnc4cc(-c5nccs5)ccc34)c2)no1` the same measures were 2.59%, 2.43% and 2.74%.
Regarding `CC(C)OC(=O)c1ccc(NC(=O)N[C@@H](Cc2ccc(O)cc2)C(=O)NC2CCC(CCN3C4CCC3c3ccccc34)CC2)cc1` (stereo partly drawn), the inhibition in test [1] turned out to be 3.08%; in test [2], 2.7%; in test [3] it was 2.46%.
As for `Cc1cccc(NC(=O)c2cnc(N3CCN(c4ccncc4)CC3)c(Cl)c2)c1`, the inhibition in test [1] came out at 23.2%; in test [2], 19.8%; in test [3], 6.53%.
For `Cc1ccc(NC(=O)c2ccc(CN3CCCN(Cc4cccc(Cl)c4)CC3)cc2)cc1C` the same measures were 3.09%, 3.31% and 2.64%.
For `CCC(=O)c1ccc(-c2ccc(=O)n(CC(=O)N(CCN(CC)CC)Cc3ccc(-c4ccc(C(F)(F)F)cc4)cc3)n2)cc1` the same measures were 0.37%, 1.05% and -1.47%.
Take `CCc1ccc(NC(=O)c2cccc(CN3CCCN(Cc4ccc(OC)cc4)CC3)c2)cc1`: the inhibition in test [1] is 1.52%; in test [2] it was 0.1%; in test [3], 0.16%.
For `FC(F)(F)c1ccc2[nH]c(-c3ccc(-c4cccc(CNCc5cnn(-c6ccccc6)n5)c4)cc3)nc2c1` the same measures were 2.04%, 1.86% and -0.02%.
For `COc1cc2c(cc1CCNCCCCNCCc1cc3c(cc1OC)CCCC3)CCCC2` the same measures were 99.4%, 98.4% and 106%.
On to `COC(=O)CCCCOc1cc(Cc2cnc(N)nc2N)cc(OC)c1OC`, for which the results for the inhibition in test [1], in test [2] and in test [3] were 2.26%, 1.3% and 1.88%, respectively.
As for `CC[C@H](C)CNC(=O)c1ccnc(-c2cccc(CN3CCC(N4CCCC4)CC3)c2)c1`, the inhibition in test [1] is 0.78%; in test [2] it was -0.95%; in test [3] it was 0.7%.
